# Source: PubChem BioAssay
# Activity calls are given as the source filed them. Unless noted, no rule for the calls is given here.
# Columns and labels:
# [1] = HepG2 liver cancer cell viability effects, profiling panel, resazurin fluorescence, 24 h, PK04 Diversity Set (AID 1172); settings: higher = more signal
# [2] = basal S. cerevisiae growth modulation, no modifier, primary screen, OD600, strain BY4716, 24 h, basal condition (AID 1173); settings: OD600, 24 h, higher = more signal, called active from +8 up or from −8 down
# [3] = MM1S myeloma cell viability, profiling panel, resazurin fluorescence, basal, 24 h, PK04 Diversity Set (AID 1174); settings: higher = more signal, called active from +8 up or from −8 down;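 also: MM1S multiple myeloma cell line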
# [4] = molecular target: Dihydroorotate dehydrogenase (quinone), mitochondrial (Plasmodium falciparum (isolate 3D7)) (UniProt Q08210); assay: PfDHODH enzyme inhibitors, primary screen, biochemical, C-terminal His tag, absorbance 600 nm (AID 1175); settings: DCIP absorbance 600 nm, higher = more signal, called active from +8 up or from −8 down;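 also: recombinant parasite enzyme with a five histidine tag at its C terminus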
# Chain of Dihydroorotate dehydrogenase (quinone), mitochondrial (Plasmodium falciparum (isolate 3D7)) (Q08210 whole entry, looked up): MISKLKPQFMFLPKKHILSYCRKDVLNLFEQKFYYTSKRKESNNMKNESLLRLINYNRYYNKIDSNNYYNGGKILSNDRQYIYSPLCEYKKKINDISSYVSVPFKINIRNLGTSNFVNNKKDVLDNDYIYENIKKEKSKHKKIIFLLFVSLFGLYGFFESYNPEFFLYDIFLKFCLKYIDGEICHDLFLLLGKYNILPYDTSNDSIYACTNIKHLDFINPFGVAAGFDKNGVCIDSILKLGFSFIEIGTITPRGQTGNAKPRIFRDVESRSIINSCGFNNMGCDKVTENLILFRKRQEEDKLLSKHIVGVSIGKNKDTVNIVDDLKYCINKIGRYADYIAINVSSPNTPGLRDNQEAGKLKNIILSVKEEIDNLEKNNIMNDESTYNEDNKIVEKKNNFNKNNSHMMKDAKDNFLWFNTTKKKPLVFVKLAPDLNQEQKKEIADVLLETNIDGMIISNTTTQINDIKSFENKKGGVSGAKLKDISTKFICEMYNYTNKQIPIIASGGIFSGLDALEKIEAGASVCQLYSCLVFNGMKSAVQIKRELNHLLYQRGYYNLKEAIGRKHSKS
# [5] = P. aeruginosa biofilm formation inhibitors, primary screen, strain PAO1, LB-PBS medium, absorbance 600 nm (AID 1176); settings: P. aeruginosa PAO1 growth/biofilm, A600, 12 h; higher = more signal
# [6] = S. cerevisiae RM11-1a growth modifiers, primary screen, strain RM11-1a, OD600, basal, 24 h (AID 1177); settings: OD600, 24 h, higher = more signal, called active from +8 up or from −8 down;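 also: cultures grown under basal conditions with no added stressor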
# [7] = E. coli acrAB mutant growth effects, primary screen, E. coli filamentation inducers, strain DRC39, OD650, 24 h (AID 1178); settings: higher = more signal, called active from +8 up or from −8 down;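 also: growth measured as culture turbidity by optical density at 650 nm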
# [8] = E. coli acrAB mutant growth effects, primary screen, E. coli filamentation inducers, strain DRC39, OD650, 48 h (AID 1179);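 also: screen aims at cell division blockers that make cells filament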; settings: E. coli DRC39 delta-acrAB growth, higher = more signal, called active from +8 up or from −8 down
# [9] = RPMI8226 myeloma cell viability, profiling panel, resazurin fluorescence, basal, 24 h, PK04 Diversity Set (AID 1180); settings: higher = more signal;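 also: RPMI8826 multiple myeloma cell line at 5000 cells per well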
# [10] = molecular target: E3 ubiquitin-protein ligase XIAP (Homo sapiens) (UniProt P98170); assay: XIAP binders, primary screen, biophysical, small-molecule microarray, fluorescence 635 nm (AID 1181); settings: small-molecule microarray binding, higher = more signal;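 also: score merges 667 nm emission and signal to noise over triplicate slides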
# Chain of E3 ubiquitin-protein ligase XIAP (Homo sapiens) (P98170 whole entry, looked up): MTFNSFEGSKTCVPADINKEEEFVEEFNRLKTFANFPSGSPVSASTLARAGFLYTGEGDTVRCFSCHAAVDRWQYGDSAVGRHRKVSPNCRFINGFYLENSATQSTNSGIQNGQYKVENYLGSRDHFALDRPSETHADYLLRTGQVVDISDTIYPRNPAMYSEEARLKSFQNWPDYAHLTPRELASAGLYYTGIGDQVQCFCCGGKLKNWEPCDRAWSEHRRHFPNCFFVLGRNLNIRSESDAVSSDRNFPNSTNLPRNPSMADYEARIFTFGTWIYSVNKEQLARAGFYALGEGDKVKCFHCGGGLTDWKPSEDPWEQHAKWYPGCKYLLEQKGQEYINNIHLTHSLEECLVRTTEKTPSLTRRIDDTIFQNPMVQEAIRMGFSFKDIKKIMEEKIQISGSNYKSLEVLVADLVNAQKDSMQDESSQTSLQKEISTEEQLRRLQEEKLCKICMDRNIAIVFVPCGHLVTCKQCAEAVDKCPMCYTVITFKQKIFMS
# [11] = system: XIP peptide (Xip251-270) binding; assay: small-molecule binders of XIP peptide, primary screen, biochemical, small-molecule microarray, fluorescence 635/667 nm, 0.1 µg/mL protein (AID 1182); settings: fluorescent protein binding, 635 nm, higher = more signal, called active from +8 up or from −8 down
# XIP peptide (Xip251-270) = assay: small-molecule binders of XIP peptide, primary screen, biochemical, small-molecule microarray, fluorescence 635/667 nm, 0.5 µg/mL protein (AID 1183); settings: small-molecule microarray binding, fluorescence 635 nm; higher = more signal
# [12] = Plasmodium falciparum growth inhibition, primary screen, strain 3D7, DAPI fluorescence, 100 nL (AID 1184);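 also: parasites grown inside human red blood cells in medium with human serum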; settings: P. falciparum 3D7 growth, 3 d, higher = more signal
# [13] = molecular target: Homeobox protein Hox-A13 (Mus musculus) (UniProt Q62424); assay: inhibitors of HoxA13-DNA binding, primary screen, biochemical, fluorescence polarization, labeled oligonucleotide (AID 1185); settings: 15 min, higher = more signal, called active from +8 up or from −8 down
# Chain of Homeobox protein Hox-A13 (Mus musculus) (Q62424 whole entry, looked up): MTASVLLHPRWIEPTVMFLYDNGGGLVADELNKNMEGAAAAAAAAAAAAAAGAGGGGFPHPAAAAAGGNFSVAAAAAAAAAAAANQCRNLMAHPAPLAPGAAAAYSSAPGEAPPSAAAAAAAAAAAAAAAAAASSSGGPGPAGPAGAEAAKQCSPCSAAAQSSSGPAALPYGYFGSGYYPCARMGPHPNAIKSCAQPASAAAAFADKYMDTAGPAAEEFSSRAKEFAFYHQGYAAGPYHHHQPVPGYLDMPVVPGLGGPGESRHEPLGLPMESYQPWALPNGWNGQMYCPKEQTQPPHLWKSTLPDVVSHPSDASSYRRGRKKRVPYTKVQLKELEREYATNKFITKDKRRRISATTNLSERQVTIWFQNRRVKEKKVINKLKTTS
# [14] = inhibitors of hydroxyurea-induced Chk1 phosphorylation, primary screen, imaging, HeLa, phospho-Chk1 antibody, percent positive cells (AID 1186); settings: hydroxyurea-induced phospho-Chk1 immunofluorescence imaging, higher = more signal
# [15] = inhibitors of hydroxyurea-induced Chk1 phosphorylation, primary screen, imaging, HeLa, phospho-Chk1 nuclear intensity (AID 1187); settings: hydroxyurea-induced phospho-Chk1 immunofluorescence imaging, higher = more signal
Compound,z-score [1],z-score [2],z-score [3],composite z-score [4],z-score [5],z-score [6],z-score [7],z-score [8],z-score [9],composite z-score [10],composite z-score [11],composite z-score (XIP peptide (Xip251-270)),z-score [12],z-score [13],z-score [14],z-score [15]
O=C1O[C@H](c2ccccc2)[C@H](c2ccccc2)N2[C@H]1[C@@H](C(=O)Nc1nc3ccccc3s1)[C@]1(C(=O)Nc3ccccc31)[C@H]2c1ccc(O)cc1,-0.166,-0.373 (inactive),-2.72 (inactive),0.192 (inactive),1.18 (inactive),-0.393 (inactive),-0.797 (inactive),-1.24 (inactive),-2.81,-0.127,-0.0105 (inactive),0.143,-0.739,-0.0851 (inactive),0.282 (inactive),0.134 (inactive)
CC(C)c1ccc(NN2C(C(O)c3c(F)cccc3Cl)C=CC3C(=O)N(c4ccccc4)C(=O)C32)cc1 (stereo not given),-1.59,-0.134 (inactive),-1.35 (inactive),1.36 (inactive),0.807 (inactive),1.5 (inactive),-0.576 (inactive),-0.895 (inactive),-1.42,-0.132,0.38 (inactive),0.748,-0.668,-1.64 (inactive),0.561 (inactive),0.539 (inactive)
[N-]=[N+]=Nc1ccccc1C[C@]1(C(=O)NCCN2CCOCC2)N=C(c2ccc(OCCCO)cc2)O[C@H]1c1ccccc1,0.224,-3.1 (inactive),-0.359 (inactive),-0.0351 (inactive),0.565 (inactive),-0.52 (inactive),0.148 (inactive),-0.338 (inactive),-0.554,0.0679,0.533 (inactive),0.902,-2.37,-5.89 (inactive),0.184 (inactive),0.535 (inactive)
COc1ccc(C(=O)Nc2cccc(CN3C(=O)[C@]4(O[C@H](CC(=O)N5CCC[C@H]5CO)[C@@H]([Si](C)(C)c5ccc(OC)cc5)[C@@H]4C)c4ccccc43)c2)cc1,-1.72,-0.268 (inactive),-2.7 (inactive),-2.54 (inactive),0.0943 (inactive),0.312 (inactive),0.951 (inactive),0.441 (inactive),-4.84,-0.0998,1.64 (inactive),0.687,-1.34,-2.44 (inactive),-0.0977 (inactive),0.131 (inactive)
CC(C)NC(=O)[C@@H]1c2ccccc2C(=O)N(Cc2ccccc2Cl)[C@H]1c1ccc(CO)cc1,1.6,-0.197 (inactive),-0.27 (inactive),0.233 (inactive),0.183 (inactive),0.358 (inactive),0.696 (inactive),0.661 (inactive),0.131,0.103,0.989 (inactive),0.719,-0.842,-3.24 (inactive),0.323 (inactive),0.667 (inactive)
COCCOC(=O)N1C(=O)[C@@]2(c3cc(C#CCNC(N)=O)ccc31)[C@H](c1ccccc1OCCO)N1[C@H](c3ccccc3)[C@H](c3ccccc3)OC(=O)[C@H]1[C@@H]2C(N)=O,-0.554,1.91 (inactive),-0.279 (inactive),1.39 (inactive),0.971 (inactive),2.64 (inactive),-0.144 (inactive),-0.375 (inactive),0.138,-0.0525,-0.0949 (inactive),0.467,-0.585,-2.6 (inactive),0.0842 (inactive),-0.266 (inactive)
CN(C)CCCCNC(=O)[C@H]1C[C@H]2C(=O)N[C@@H](Cc3ccccc3)C(=O)N2[C@H]1c1ccc(O)cc1,-0.0562,-0.5 (inactive),-0.0866 (inactive),-16.7 (active),2.86 (inactive),0.466 (inactive),-0.539 (inactive),-0.855 (inactive),-0.0845,0.0256,0.508 (inactive),0.0009,-1.16,-0.0255 (inactive),-0.0685 (inactive),-0.195 (inactive)
COCCOC(=O)N1C(=O)[C@@]2(c3cc(C#CCNC(N)=O)ccc31)[C@H](c1ccc(O)cc1)N1[C@H](c3ccccc3)[C@H](c3ccccc3)OC(=O)[C@H]1[C@@H]2C(=O)Nc1nc2ccccc2s1,1.51,-2.16 (inactive),1.38 (inactive),-1.96 (inactive),3.22 (inactive),-2.47 (inactive),2.74 (inactive),2.74 (inactive),0.803,-0.115,-0.236 (inactive),-0.132,0.0446,-0.523 (inactive),-0.373 (inactive),-0.669 (inactive)
COCC1=C2[C@@H](CCc3ccccc3)OB(O)C[C@@H]2[C@@H]2C(=O)N(Cc3ccccc3)C(=O)[C@@H]2C1,0.0373,-1.69 (inactive),-0.278 (inactive),-0.345 (inactive),-0.177 (inactive),-1.06 (inactive),-0.0682 (inactive),-0.0309 (inactive),-0.039,-0.231,-0.653 (inactive),-0.538,1.22,-7.4 (inactive),0.141 (inactive),0.381 (inactive)
COC(=O)[C@@]1(Cc2ccccc2)[C@H]2c3cc(C(=O)N4CCCC4)n(C)c3C[C@H]2CN1C(=O)c1ccccc1,-0.533,0.211 (inactive),-1.48 (inactive),0.381 (inactive),0.976 (inactive),0.513 (inactive),-0.396 (inactive),-0.0676 (inactive),-0.705,0.391,-0.0625 (inactive),0.46,-0.994,-5.7 (inactive),0.0684 (inactive),-0.0761 (inactive)
